From PubChem BioAssay

tested on: XIP peptide (Xip251-270); experiment: compounds binding XIP fragment 251-270 – biochemical, small-molecule microarray, fluorescence 635/667 nm, 0.5 µg/mL protein, primary screen (AID 1183); details: fluorescence 635 nm, higher = more signal

Structure (SMILES) | composite z-score
CCOC(=O)[C@H](CC(C)C)NC(=O)CCC1CC(OC(=O)NCc2ccc3c(c2)OCO3)CC2(CCCC(COC(=O)NCCOc3ccccc3)O2)O1 (stereo partly specified) | 0.368
CCN1C(=O)[C@H]2[C@H]3[C@H](O)[C@H](O)CC(=NO[C@H](C)c4cn([C@H](CO)Cc5ccccc5)nn4)[C@@H]3CC[C@H]2C1=O | 0.722
C=CC[C@@H]1C=CC(ON=C(C)C)[C@@H](CO)O1 (stereo partly specified) | -0.0372
CCOC(=O)[C@H](CC(C)C)NC(=O)CCC1CC(OC(=O)NCc2ccc3c(c2)OCO3)CC2(CCCC(COC(=O)NCCc3ccccc3OC)O2)O1 (stereo partly specified) | 0.622
COC(=O)[C@H](Cc1ccccc1)NC(=O)[C@@H](C)CO | -0.9

tested on: not listed separately; experiment: blood-stage malaria parasite viability loss – strain 3D7, DAPI fluorescence, 100 nL, primary screen (AID 1184);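 also: parasites grown inside human red blood cells in medium with human serum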; details: P. falciparum 3D7 growth, 3 d, higher = more signal

Structure (SMILES) | z-score
CCOC(=O)[C@H](Cc1ccccc1)NC(=O)CCC1CC(OC(=O)NCc2cccc3ccccc23)CC2(CCCC(COC(=O)NCCc3ccccc3OC)O2)O1 (stereo partly specified) | -1.95
C#CCCCON=C1[C@H]2CCn3c(=O)n(Cc4cc5c(cc4Cl)OCO5)c(=O)n3[C@H]2[C@H](O)[C@@H]2O[C@H]12 | -0.579
CC1(C)O[C@H]2O[C@H]([C@H](O)CON=C3[C@H]4CCn5c(=O)n(-c6ccccc6)c(=O)n5[C@H]4[C@H](O)[C@@H]4O[C@H]34)[C@H](O)[C@H]2O1 | -0.511
O=C1C[C@@H](O)[C@@H](O)[C@@H]2[C@@H]3C(=O)N(C4CCCCC4)C(=O)[C@@H]3CC[C@@H]12 | 0.922
O=C(NN=C1C[C@@H](O)[C@@H](O)[C@@H]2[C@@H]3C(=O)N(Cc4ccccc4)C(=O)[C@@H]3CC[C@H]12)OCc1ccccc1 | 0.892
CO[C@@H]1[C@H](O)CO[C@H]1C=Cc1ccccc1 | -0.703
COC(=O)C1=C(C)N(Cc2ccccc2)C2=C3C(=O)OCC[C@@H]3[C@@](O)(C(=O)OC)C(=O)N2[C@@H]1c1ccccc1 | 0.964
CO[C@@H]1C=CCC(=O)N[C@@H](C)C(=O)OC[C@@H](NS(=O)(=O)c2ccc(C)cc2)[C@H](C)C=CCC(=O)OC[C@H]1C | 0.251
O=C(NN=C1C[C@@H](O)[C@@H](O)[C@@H]2[C@@H]3C(=O)N(c4ccc(F)cc4F)C(=O)[C@@H]3CC[C@H]12)OCc1ccccc1 | -0.131
CC(C)=CCCC(C)=CCON=C1C[C@@H](O)[C@@H](O)[C@@H]2[C@@H]3C(=O)N(C4CCCCC4)C(=O)[C@@H]3CC[C@H]12 | 0.273
O=C1[C@H]2CCn3c(=O)n(-c4ccccc4)c(=O)n3[C@H]2[C@H](O)[C@@H]2O[C@H]12 | -0.815
COC(=O)C(C(=O)OC)C1CCCC(=O)C1 (stereo unspecified) | -0.468
COc1ccc(OC[C@H]2CN3[C@@H](CC[C@@H](C)[C@@H]3c3ccc(Br)cc3)C(=O)O2)cc1 | -1.32
CC(CCN1CCCc2nc(C)c(C)cc21)=NO[C@H](C)c1cn([C@@H]2COC[C@H]2O)nn1 | 0.612
C#CCCCON=C1C[C@@H](O)[C@@H](O)[C@@H]2[C@@H]3C(=O)N(C4CCCCC4)C(=O)[C@@H]3CC[C@@H]12 | 0.204
O=C1C2=CC[C@H]3C(=O)N(Cc4ccccc4)C(=O)[C@H]3[C@H]2[C@H](O)[C@@H]2O[C@H]12 | -0.116
C[C@H]1CC[C@@H](C(=O)O)N[C@@H]1c1ccc(C#Cc2ccccc2)cc1 | -1.61
COC(=O)[C@H](C)NC(=O)CCC1CC(OC(=O)NCc2ccc3c(c2)OCO3)CC2(CCCC(COC(=O)NCCC(C)C)O2)O1 (stereo partly specified) | -0.489
CC(C)[C@@H](OCc1ccccc1)[C@H](C)C=NO[C@@H](C)c1cn([C@H](CO)Cc2ccccc2)nn1 | 0.949
CC#CCOCCC=C1c2ccccc2[C@@H](OC)[C@@H]1C | -1.02
CC(C)(C)N1C(=O)[C@H]2[C@H]3[C@H](O)[C@H](O)CC(=NOC[C@@H](O)COCc4ccco4)[C@@H]3CC[C@H]2C1=O | -0.0662
CCOC(=O)[C@H](Cc1ccccc1)NC(=O)CCC1CC(OC(=O)NCc2ccc3c(c2)OCO3)CC2(CCCC(COC(=O)NCCOC)O2)O1 (stereo partly specified) | -2.09
CO[C@@H]1COC(=O)CC=C[C@H](C)[C@H](OC)COC(=O)[C@@H]2CCCN2C(=O)CC=C[C@H]1C | -1.52
CC(C)=CCCC(C)=CCON=C1C[C@@H](O)[C@@H](O)[C@@H]2[C@@H]3C(=O)N(Cc4ccc5c(c4)OCO5)C(=O)[C@@H]3CC[C@H]12 | -0.348
O=C1CCCC=C1C(O)COCc1ccccc1 (stereo unspecified) | -0.674
CC(C)(C)N1C(=O)[C@H]2[C@H]3[C@H](O)[C@H](O)CC(=NNC(=O)OCc4ccccc4)[C@@H]3CC[C@H]2C1=O | 2.05
